Data from PubChem BioAssay AID435009 (The Scripps Research Institute Molecular Screening Center, 2010).
Values without a mark were called inactive. Active and inactive are the calls of the source. How the calls were made is not given here.

Experiment: xanthine oxidase inhibitors, late-stage follow-up, NOX1 inhibitor project, biochemical, IC50, set 2 (AID 435009)
Conditions: Xanthine oxidase enzyme assay, ROS/superoxide detection

| Structure (SMILES) | IC50 |
| --- | --- |
| Cc1cc(Cl)ccc1NC(=S)NNC(=S)Nc1ccc(F)cc1 | 3300 nM (active) |
| CN(C)c1ccc(NC(=O)Nc2ccc(OCc3ccccc3)cc2)cc1 | 1300 nM (active) |
| COc1cc(-c2nc(-c3ccccc3)c(-c3ccccc3)[nH]2)ccc1O | 10 nM (active) |
| Fc1ccc(NC(=S)NNC(=S)Nc2ccccc2)cc1 | 500 nM (active) |
| CN(C)c1ccc(/C=N/Nc2c(Cl)cncc2Cl)cc1 | > 5000 nM |
| Oc1c(Br)cc(/C=N/Nc2c(Cl)cncc2Cl)cc1Br | > 5000 nM |
| FC(F)(F)c1ccc2c(c1)Nc1ccccc1S2 | 5000 nM (active) |
| COc1cc(-c2nc(-c3ccccc3)c(-c3ccccc3)[nH]2)cc(OC)c1O | 900 nM (active) |
| CSc1ccc(NC(=O)Nc2ccc(N(C)C)cc2)cc1 | 1200 nM (active) |
